The text below walks through data of ChEMBL document CHEMBL1157539, “Thousands of chemical starting points for antimalarial lead identification” (Nature, 2010).

Common to all, as to format: functional
Assay [1] relates to Plasmodium falciparum. The assay can be described thus: GSK_TCMDC: Inhibition of Plasmodium falciparum 3D7 in whole red blood cells, using parasite LDH activity as an index of growth. Test compounds present at 2uM.
Assay [2] concerns Plasmodium falciparum. The assay is described as follows: GSK_TCMDC: Inhibition of Plasmodium falciparum Dd2 in whole red blood cells, using parasite LDH activity as an index of growth. Test compounds present at 2uM.
Assay [3] concerns HepG2. The assay can be described thus: GSK_TCMDC: Percent inhibition of human HepG2 cell line. Test compounds present at 10uM.

The Inhibition is how much of the control response was suppressed. Turning to `O=C(Nc1ccc(Cl)cn1)c1sc2ccccc2c1O`, the Inhibition in assay [1] is recorded as 99%; in assay [2], 18%; in assay [3], 2%.
Take `CCC(CO)NCC(O)Cn1c2ccc(Cl)cc2c2cc(Cl)ccc21` (stereo not given): the figures for the Inhibition in assay [1], in assay [2] and in assay [3] were 96%, 88% and 11%, respectively.
Regarding `CC(C)(Oc1ccc(Cl)cc1)C(=O)NCCC1CCN(CCCCCNC(=O)/C=C/c2ccc(Cl)c(Cl)c2)CC1`, the Inhibition in assay [1] was 87%; in assay [2], 37%; in assay [3] it was 73%.
With `COCCNCc1ccc(-c2ccc3c(Nc4ccc(Cl)cc4F)ccnc3c2)o1`, the Inhibition in assay [1] is 100%; in assay [2], 100%; in assay [3] it was 15%.
In the case of `Cc1[nH]c(C)c(-c2ccc(OCCCc3ccccn3)cc2)c(=O)c1Br.Cl`, the Inhibition amounted to 98% in assay [1], 97% in assay [2] and 0% in assay [3].
With `COc1cc2ccccc2cc1CCNCCCCNCCc1cc2ccccc2cc1OC.CS(=O)(=O)O`, the Inhibition in assay [1] was found to be 99%; in assay [2], 38%; in assay [3] it was 100%.
For `C[C@@H](N/C(=N\c1ccccc1Cl)Nc1ccc(C#N)cc1O)c1ccc(Br)cc1`, the results for the Inhibition in assay [1], in assay [2] and in assay [3] were 98%, 70% and 33%, respectively.
On to `COc1cccc(NC(=O)Nc2ccc(Nc3nc(C)cc(N(C)C)n3)cc2)c1`, for which the Inhibition was 100% in assay [1], 100% in assay [2] and 14% in assay [3].
In the case of `COc1ccccc1CCNc1nc(C)cc(N[C@@H](Cc2ccccc2)C(=O)NCc2cccc(F)c2)n1.O=C(O)C(F)(F)F`, the Inhibition in assay [1] was determined as 99%; in assay [2] it was 86%; in assay [3] it was 31%.
`CCCCCCCN1CC[C@@H](CCCc2ccnc3ccc(OCCN4CCNCC4)cc23)[C@@H](CC)C1.Cl`: the Inhibition in assay [1] was 100%; in assay [2], 98%; in assay [3], 82%.
Regarding `Cl.Oc1ccc(C2CNCCc3c2cc(O)c(OCc2ccccc2)c3Cl)cc1` (stereo not given), the figures for the Inhibition in assay [1], in assay [2] and in assay [3] were 98%, 8% and 14%, respectively.
As to `Cc1[nH]c(C)c(-c2ccc(-c3ccc(OC(F)(F)F)cc3)nc2)c(=O)c1Br`, the Inhibition in assay [1] is given as 97%; in assay [2], 97%; in assay [3], 26%.
Regarding `O=C(Nc1cccc(-c2ccc(-c3nc4cc(F)ccc4[nH]3)s2)c1)c1cccnc1`, the Inhibition stood at 100% in assay [1], 72% in assay [2] and 46% in assay [3].
In the case of `CCCCC(CC)CN1C(=O)C(c2ccccc2)(c2ccccc2)N=C1N.O=CO` (stereo not given), the Inhibition is listed as 94% in assay [1], 98% in assay [2] and 32% in assay [3].
`COc1ccc(C(F)(F)F)cc1N1CCN(CCCCNC(=O)c2ccc(NC(=O)c3ccc(Cl)cc3)cc2)CC1`: the Inhibition stood at 94% in assay [1], 1% in assay [2] and 12% in assay [3].
`COc1cccc(-c2ccc3c(-c4cccc(S(C)(=O)=O)c4)cnc(N)c3c2)c1`: the results for the Inhibition in assay [1], in assay [2] and in assay [3] were 96%, 21% and 45%, respectively.
For the molecule `CCCCCCc1cc2cc(-c3nc(-c4ccc(OC)cc4)cs3)c(=O)oc2cc1O`, the Inhibition turned out to be 97% in assay [1], 93% in assay [2] and 45% in assay [3].
As to `COc1ccc2nccc([C@@H](O)CN3CCC(NCc4cc5ccccn5n4)CC3)c2c1.O=C(O)C(=O)O`, the Inhibition came out at 99% in assay [1], 18% in assay [2] and 7% in assay [3].
In the case of `COc1ccc2ncc(C)c(CCN3CCC(NCc4ccc5c(n4)NC(=O)CS5)CC3)c2c1.Cl`, the results for the Inhibition in assay [1], in assay [2] and in assay [3] were 100%, 53% and 14%, respectively.
For `Nc1ncc(-c2ccccc2)cc1/C=C/c1cccnc1`, in that order: 91%, 9% and 33%.
